# Bioassay records (PubChem BioAssay)
# In the library only some 27% were active in any assay of this set; here they are far more common.
# CYP2C19 inhib: blockers of cytochrome P450 2C19 activity – biochemical, luminescence, ADME assay, primary screen; CYP2C19 Supersomes, luciferin-H EGE luminescence, 30 min; inhibition, % at 5 µM; actives 21% (n = 96,000);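 active means CYP2C19 inhibition above a set limit at 5 µM in the primary screen, cut at about 50% in these data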;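 further: plate controls were negative control wells for no effect and 2.5 mM tranylcypromine positive control for full effect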
# CYP2C19 activ: human CYP2C19 activators, primary screen, biochemical, luminescence; Cytochrome P450 2C19 (Homo sapiens), P33261; recombinant CYP2C19, luciferin-H EGE luminescence; hits give high values; 0 = fully inhibited enzyme, 1 = untreated enzyme; activation factor at 5 µM; 96,000 tested, under 10 active;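 active means activation factor of at least 2 at 5 µM in the primary screen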;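 further: 0 = wells with 2.5 mM tranylcypromine and 1 = vehicle-only wells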
# CYP2C9 act: human CYP2C9 activators, primary screen, biochemical, luminescence; Cytochrome P450 2C9 (Homo sapiens), P11712; actives 1.4% (n = 96,000); activation factor at 5 µM; recombinant CYP2C9, luciferin-H conversion; hits give high values; factor 1 = untreated enzyme, 0 = blocked; AID 1024, 2008;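 active means activation factor of 2 or more for CYP2C9 at a 5 µM dose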;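 further: 0 = sulfaphenazole-blocked wells and 1 = vehicle-only wells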
# Target sequence (P11712 whole entry, looked up): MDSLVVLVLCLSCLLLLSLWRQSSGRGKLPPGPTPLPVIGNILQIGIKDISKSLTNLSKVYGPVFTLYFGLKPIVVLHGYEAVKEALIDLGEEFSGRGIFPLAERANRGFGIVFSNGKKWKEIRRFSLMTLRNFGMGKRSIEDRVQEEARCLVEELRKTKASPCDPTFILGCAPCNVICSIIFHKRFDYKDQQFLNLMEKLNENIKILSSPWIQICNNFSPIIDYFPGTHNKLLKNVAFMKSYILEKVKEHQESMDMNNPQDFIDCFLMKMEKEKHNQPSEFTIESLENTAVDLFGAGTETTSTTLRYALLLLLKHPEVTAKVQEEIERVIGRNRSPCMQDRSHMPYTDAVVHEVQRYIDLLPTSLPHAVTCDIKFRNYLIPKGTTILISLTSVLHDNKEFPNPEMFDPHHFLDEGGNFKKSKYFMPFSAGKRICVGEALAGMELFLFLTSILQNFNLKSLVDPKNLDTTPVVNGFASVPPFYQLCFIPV
# CYP2C9 inh: blockers of cytochrome P450 2C9 activity – biochemical, luminescence, ADME assay, primary screen | CYP2C9 Supersomes, luciferin-H conversion | actives 20% (n = 96,000) | P11712 | inhibition, % at 5 µM;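 active means blocking of liver enzyme CYP2C9 beyond about 50% at 5 µM, limit read from the data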
# Cav3 T inh: Cav3.2 calcium influx blockers – cell-based, Fluo-4 calcium fluorescence, FDSS, MLSMR library, primary screen. Voltage-dependent T-type calcium channel subunit alpha-1H (Homo sapiens), O95180. Cav3.2-expressing cells; hits give low values. B-score at 10 µM. actives 4% (n = 100,000). AID 449739, 2010;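 active means single-dose well whose peak fluorescence ratio is a statistical outlier from its plate by either plate-standardised score or position-corrected B-score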
# Starred values were filed as active, the others as inactive; . = not tested or not shown.
SMILES,CYP2C19 inhib,CYP2C19 activ,CYP2C9 act,CYP2C9 inh,Cav3 T inh
Cc1ccc(NC(=O)CSC2=C(C#N)C(c3ccco3)C3=C(CCCC3=O)N2)cc1 (stereo not given),18,0.8,0.6,43,-0.51
Cc1ccc(NC(=S)NN2CCOCC2)c(C)c1,24,0.8,1,-1,0.11
Nn1c(SCC(=O)N2CCCCC2)nnc1-c1ccncc1,14,0.9,0.9,5,0.2
O=C(O)CCNc1cc2ccccc2cc1C(=O)O,12,0.9,0.9,8,0.82
COc1cc(C(=O)N2CCN(S(=O)(=O)c3ccc(F)cc3)CC2)cc(OC)c1OC,43,0.6,0.8,15,-0.9
Cc1ccc(OCCn2c(=O)sc3ccccc32)cc1,.,.,.,.,-2.1
COC(=O)C(Cc1c[nH]c2ccccc12)NC(=O)CNC(C)=O (stereo not given),13,0.9,1,-3,1.3
CC1=CC(C)C2(CO)COC(c3ccccc3O)C1C2C (stereo not given),90*,0.1,0.4,64*,-2.7
CCOC(=O)Cn1cnc([N+](=O)[O-])n1,-14,1.1,1.2,-25,-0.35
CC(C)OC(=O)CSc1nnc2n1C(C)(C)Cc1ccccc1-2,49,0.5,0.5,53*,0.49
Cc1c(C(=O)N2CCCCC2)nnn1-c1nonc1N,40,0.6,1,-5,0.5
COC(=O)C(NC(=O)C(C)Oc1ccccc1)C(C)C (stereo not given),31,0.7,1,1,0.0065
COc1ccccc1OCCCn1cc(C#N)c2ccccc21,100*,0,0,95*,-4.5*
Nc1ccc(S(=O)(=O)c2cccc(N)c2)cc1,15,0.8,2.4*,-142,1.3
Cc1cc(C)c2c(=O)c3c(oc2c1)C(=O)N(CCO)C3c1cccc(O)c1 (stereo not given),50*,0.5,0.5,54*,0.35
CCOc1nc(-c2ccncc2)nc2ccccc12,.,.,.,.,-0.23
CC(=O)N1CCN(C(=O)COc2ccc(Br)cc2)CC1,89*,0.1,1,0,-1.5
C/C(=N\Nc1nccnc1Cl)c1ccc([N+](=O)[O-])cc1,14,0.9,0.9,10,0.37
Cc1ccc(C(=O)N[C@@H](C)CN2C3=NC[C@H](C)N3C[C@H]2Cc2ccc(O)cc2)cc1Br,.,.,.,.,-0.56
CC1=C(C(=O)OCC(C)C)C(c2cc3c(cc2Br)OCO3)NC(=O)N1C (stereo not given),84*,0.2,0.3,72*,-0.78
COc1ccc(S(=O)(=O)N2CCSC2c2ccccc2)cc1 (stereo not given),99*,0,1.6,-62,-2.8
Cc1occc1-c1nnc(SCCCC(=O)c2ccc(F)cc2)n1C,72*,0.3,0.5,54*,0.021
Cc1ccc(S(=O)(=O)CC(=O)Nc2nc(-c3ccccc3)cs2)cc1,85*,0.2,0,97*,-7.2*
CCOC(=O)c1cnn(-c2ccccc2)c1NC(=O)c1cccs1,33,0.7,0.6,37,0.081
Fc1ccc(-c2nc3ccncc3[nH]2)cc1,47,0.5,0.4,62*,1
SMILES,CYP2C19 inhib,CYP2C19 activ,CYP2C9 act,CYP2C9 inh,Cav3 T inh
Cc1cc(C)nc(SCc2nnc(SCC(=O)Nc3nc(-c4ccccc4)cs3)n2C)n1,.,.,.,.,-2.3
CC(=O)n1nc(-c2ccco2)nc1N,-3,1,1.1,-7,0.029
Cc1oc(-c2ccccc2F)nc1CSCC(=O)NCc1ccc2c(c1)OCO2,78*,0.2,0.3,75*,-3
CCC(NC(=O)N(Cc1ccccc1)Cc1ccc2c(c1)OCO2)(C(F)(F)F)C(F)(F)F,100*,0,0.1,94*,-1.1
CC1(C)Cc2noc(N)c2C(C)(C)N1OC(=O)c1cccs1,98*,0,0.2,83*,1.2
O=c1c2ccsc2ncn1Cc1ccccc1F,42,0.6,1,4,0.04
O=C(c1cccs1)n1nc(-c2ccco2)nc1SCc1ccccc1,21,0.8,0.8,24,.
Cn1c(C(O)c2ccccc2)nc(Cl)c1Cl (stereo not given),70*,0.3,0.9,12,0.46
COc1ccc(NCc2nnc(SCC#N)n2-c2ccccc2OC)cc1,38,0.6,0.7,30,-1.2
FC(F)(F)c1cc(-c2ccco2)nc(NCCc2ccccc2)n1,12,0.9,0.6,38,0.8
CCOc1ccc(C2SCC(=O)N2c2c(C)n(C)n(-c3ccccc3)c2=O)cc1 (stereo not given),67*,0.3,0.3,71*,0.027
COc1ccc(C2NC(=S)N3C(c4ccc(OC)cc4)NC(=S)N23)cc1 (stereo not given),51*,0.5,0.7,28,.
O=C(c1ccc2c(c1)OCO2)N1CCC2(CC1)Oc1ccc(Cl)cc1C(=O)C21CC(c2ccccc2)=NO1 (stereo not given),.,.,.,.,-1.7
COc1ccc(/C=C2\N=C(SC)NC2=O)cc1,7,0.9,0.9,14,0.0077
COc1ccccc1OCC(=O)Nc1ccc(S(=O)(=O)Nc2cc(C)nc(C)n2)cc1,-16,1.2,1.1,-12,0.17
Cc1ccc(-c2ccc(/C=N/n3cnnc3)o2)cc1Cl,64*,0.4,0.4,61*,1.2
CC(C)(C)NS(=O)(=O)c1ccc(CCC(=O)NCc2cccnc2)cc1,36,0.6,0.1,87*,0.55
N#Cc1c(-c2ccccc2)c(-c2ccccc2)n(Cc2ccco2)c1NC(=O)c1cccs1,50,0.5,0.4,64*,-8.9*
O=C1CC(N2CCN(c3ccccn3)CC2)C(=O)N1CC(c1ccccc1)c1ccccc1 (stereo not given),.,.,.,.,-6.3*
Cc1c(C(=O)Nc2ccc(OCc3ccccc3)cc2)cccc1[N+](=O)[O-],-14,1.1,1.6,-58,0.018
C=CCn1c(C)cc(C(=O)CN2C(=O)NC3(CCCc4ccccc43)C2=O)c1C (stereo not given),44,0.6,0.2,82*,-0.82
CCCCCCc1cc2cc(C(N)=O)c(=N)oc2cc1O,5,0.9,0.5,47,-11*
CCOc1ccccc1C(=O)N1CCC(n2nnc3cc(C(F)(F)F)ccc32)CC1,68*,0.3,0.5,53*,-0.047
Cc1cc(=O)[nH]c(SCn2nnc3ccccc3c2=O)n1,-5,1.1,1,2,0.43
Cn1c(=O)c(Cc2ccccc2)c(O)c2ccccc21,71*,0.3,0.5,50,0.42
Cn1c(SC2=CS(=O)(=O)c3ccccc32)nc2ccccc21,10,0.9,1.1,-8,2.4
COc1ccc(C2CC(C(F)(F)F)n3nc(C(=O)O)c(Br)c3N2)cc1 (stereo not given),-10,1.1,1.1,-5,1.6
